Our source for the inhibition values is ChEMBL document CHEMBL3433997, “St. Jude Leishmania screening dataset” (2016).

One may read the inhibition as the drop in the measured response relative to a control, in per cent.

Assay type in all cases: functional
Assay [1] deals with Solute carrier family 2, facilitated glucose transporter member 1 (Homo sapiens) (UniProt P11166). As to the kind of experiment: ST_JUDE_LEISH: Cytotoxicity at 2uM final concentration against transgenic Leishmania Mexicana promastigotes LmGLUT1 that are glucose transport deficient and complemented with the human glucose transporter GLUT1. Activity is measured by DNA content using SYBR green in vitro.
Sequence of Solute carrier family 2, facilitated glucose transporter member 1 (Homo sapiens) (P11166 whole entry): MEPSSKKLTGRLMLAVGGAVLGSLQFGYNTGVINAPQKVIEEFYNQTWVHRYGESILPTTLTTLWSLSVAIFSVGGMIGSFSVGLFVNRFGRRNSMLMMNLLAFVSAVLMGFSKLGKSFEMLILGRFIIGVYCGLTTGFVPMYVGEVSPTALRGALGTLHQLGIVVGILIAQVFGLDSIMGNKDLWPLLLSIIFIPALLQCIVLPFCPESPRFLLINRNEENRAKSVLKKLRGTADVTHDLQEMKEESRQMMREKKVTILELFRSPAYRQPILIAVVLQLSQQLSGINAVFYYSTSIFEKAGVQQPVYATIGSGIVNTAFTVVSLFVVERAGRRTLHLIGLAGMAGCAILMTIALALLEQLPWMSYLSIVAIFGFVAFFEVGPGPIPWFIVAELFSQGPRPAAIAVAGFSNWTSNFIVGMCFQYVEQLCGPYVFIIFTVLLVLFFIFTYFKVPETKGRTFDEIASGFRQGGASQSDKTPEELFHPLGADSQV

Assay [2] concerns the target Hexose transporter 1 (Plasmodium falciparum) (UniProt O97467). As to the kind of experiment: ST_JUDE_LEISH: Cytotoxicity at 2uM final concentration against transgenic Leishmania Mexicana promastigotes LmPfHT that are glucose transport deficient and complemented with the Plasmodium falciparum hexose transporter. Activity is measured by DNA content using SYBR green in vitro.

The target of assay [3] is Glucose transporter (Leishmania mexicana) (UniProt O61059). As to the kind of experiment: ST_JUDE_LEISH: Cytotoxicity at 2uM final concentration against transgenic Leishmania Mexicana promastigotes LmGT2 that are glucose transport deficient and complemented with the L. Mexicana glucose transporter 2. Activity is measured by DNA content using SYBR green in vitro.

The structures appear in SMILES notation.

For the compound `CCCCCCNC(=O)c1nn(CCN2CCC(N3CCCC3)CC2)cc1-c1ccc(Cl)c(Cl)c1`, the inhibition in assay [1] is 0.97%; in assay [2], 1.84%; in assay [3], 1.8%.
In the same order, the values of `Cc1cccc(CNc2nc(C)cc(N[C@@H](CC(C)C)C(=O)NCCOc3ccccc3)n2)c1` are 4.29%, 5.38% and 2.08%.
For `CN1CCC(NCc2ccc(-c3cccc(S(=O)(=O)NCC4CCCO4)c3)cc2)CC1` (stereo unspecified), the inhibition in assay [1] was 0.62%; in assay [2], 3.18%; in assay [3] it was 6.61%.
In the same order, the values of `COc1ccc(S(=O)(=O)NC2CCN(CCCOc3ccnc4cc(Cl)ccc34)C2)cc1OC` (stereo unspecified) are 3.41%, 3.81% and 2.88%.
As to `CC(=O)Nc1ccc(CN(Cc2cccc(OC(C)(C)C)c2)Cc2ccc3c(c2)OCCO3)cc1`, the inhibition in assay [1] was 4.55%; in assay [2], 2.67%; in assay [3], 6.39%.
Regarding `O=C(/C=C/c1cccc(OC(F)(F)F)c1)NCCCCCN1CCC(c2c[nH]c3ccccc23)CC1`, the inhibition in assay [1] was 1.81%; in assay [2] it was 0.75%; in assay [3], -2.1%.
Turning to `COc1ccc(NC(=O)C2c3ccccc3C(=O)N(C3CCCC3)C2c2cccs2)c(OC)c1` (stereo unspecified), the inhibition was 1.15% in assay [1], -0.63% in assay [2] and -1.93% in assay [3].
In the same order, the values of `COc1cc2c(cc1N(C(C)C)S(=O)(=O)c1sc3ccc(Cl)cc3c1C)CCNCC2` are 43.3%, 10.2% and 3.21%.
For the compound `O=C(Nc1cccc(-c2ccc(-c3nc4cc(F)ccc4[nH]3)cc2)c1)c1cccnc1`, the inhibition in assay [1] worked out at 7.59%; in assay [2] it was 7.21%; in assay [3], 6.47%.
In the same order, the values of `O=C(COc1ccc(F)cc1)NC1CCN(c2ccnc3cc(Cl)ccc23)C1` (stereo unspecified) are 7.22%, 6.11% and 6.88%.
In the same order, the values of `COc1cc2nc(-c3ccccc3)nc(N3CCN(CC(=O)N4CCCC4)CC3)c2cc1OC` are 3.46%, 1.22% and 4.86%.
`CN1C(C)(C)CC(NC(=O)c2ccc(-c3nc4cc(Cl)ccc4[nH]3)cc2)CC1(C)C`: the inhibition in assay [1] came out at 1.69%; in assay [2], 2.24%; in assay [3] it was 2.7%.
